Paper PMC5540273 (PLoS ONE, 2017)

What follows are molecules tested on ZAP70. Details: concentration: 1 μM, replicates: in singlicate; n = 1.
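Also: KINOMEscan kinase panel screen.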

SMILES	%Inh [%]
Cc1ccc(NC(=O)Nc2ccccc2)cc1-c1ccc(C(=O)Nc2ccncc2)cc1 [GSK1398471]	0
O=C(Nc1n[nH]c2nc(-c3cccs3)c(Br)cc12)C1CC1 [SB-735297]	0
O=C(Nc1n[nH]c2nc(-c3cccs3)c(Br)cc12)C1CCCC1 [SB-743341]	0
O=c1cc(N2CCOCC2)nc2n(Cc3ccccc3F)ccn12 [GSK2297428]	0
Cl.Cl.Cl.N#Cc1ccc(CCNc2nccc(-c3cccc(CN4CCNCC4)c3)n2)cc1 [GSK2137462]	0
CSc1ccc(-c2nc3n(c2-c2ccncc2)CCC3)cc1 [SKF-105561]	0
Cc1ccc(NC(=O)Nc2ccccc2F)cc1-c1ccc(C(=O)Nc2ccncc2)cc1 [GSK1398477]	0
CCc1ccc(-c2ccc3c(c2)-c2n[nH]cc2S(=O)(=O)N3C)cc1	3
COc1ccc(Nc2nccc(N3CCC(NC(=O)c4cc5ccccc5s4)C3)n2)cc1 (stereo not drawn) [GSK1379738]	0

What follows are molecules tested on T1, p38-alpha. Details: concentration: 1 μM, replicates: in singlicate; n = 1.
T1 construct: gene MAPK14

SMILES	%Inh [%]
Cc1ccc(-c2nc(Nc3ccncc3)c3ccccc3n2)s1 [GSK189015]	0
CNc1nc(-c2ccc3c(N)n[nH]c3c2)cc(N2C[C@@H](C(=O)NC3CCCCC3)OC[C@H]2C)n1 [GSK2375584]	23
Cn1cnc2c(N)ncnc21 [SKF-97623]	0
Fc1ccc(-c2nc[nH]c2-c2ccncc2)cc1 [SB-217360]	97.9
COc1cccc(NC(=O)Nc2ccc(C)c(-c3ccc(C(=O)Nc4ccncc4)cc3)c2)c1 [GSK1398474]	6
Nc1ncnc2occ(-c3ccc4c(c3)CCN4C(=O)Cc3cc(F)ccc3F)c12 [GSK2645446]	0
COc1ccc(CSc2nnc(-c3ccc4nccn4c3)o2)cc1C(F)(F)F	4
Cc1cccc2c(-c3ccncn3)c(-c3ccc(F)cc3)nn12 [GW515532]	91.6
Cc1ccccc1-c1cc(-c2c[nH]nc2-c2ccccn2)ccn1 [GW680061]	85
CCCCc1nn2ncccc2c1-c1ccnc(NC2CC2)n1 [GW684374]	61
CCn1c(-c2ccccc2)nc2cnccc21 [SB-733416]	0
Cn1cncc1-c1cc2c(Nc3ccc(OCc4ccccc4)cc3)ncnc2cn1 [GW281179]	0
Cc1c(Cn2c3ccccc3n3c(=O)cc(N4CCOCC4)nc23)cccc1C(F)(F)F [GSK2306394]	22
CS(=O)(=O)CCNCc1nc(-c2ccc3ncnc(Nc4ccc(OCc5ccccc5)c(Cl)c4)c3c2)cs1.Cl [GW582764]	0
COC(=O)C(NC(=O)NC1CCN(c2ccnc(Nc3ccc(F)cc3)n2)C1)c1ccccc1 (stereo not drawn) [GSK1379712]	12
Cc1ccc(NC(=O)Nc2ccc(Cl)c(C(F)(F)F)c2)cc1-c1ccc(C(=O)Nc2ccncc2)cc1 [GSK1398470]	95.9
COc1ccc(-c2coc3ccc(-c4nnc(C)o4)cc23)cc1	0
COC(=O)c1cccc(NC(=O)NC2CCN(c3ccnc(Nc4ccc(OC)cc4)n3)C2)c1 (stereo not drawn) [GSK1379746]	3

SMILES	%Inh [%]
CC(=O)c1c(C)c2cnc(Nc3ccn(C)n3)nc2n(C2CCCC2)c1=O	0
CC(=O)c1c(C)c2cnc(Nc3ccc(N4CCNCC4)cn3)nc2n(C2CCCC2)c1=O	0
FC(F)(F)c1ccccc1-c1cc(-c2c[nH]nc2-c2ccccn2)ccn1 [GW679396]	95.4
CCn1c(-c2c(N)noc2C)nc2cnccc21 [SB-737856]	0
Fc1ccc(-c2nn3cccc(F)c3c2-c2ccncc2)cc1 [GW475620]	97.6
CS(=O)(=O)Cc1ccc(Nc2nccc(-c3c(-c4cccc(NC(=O)C5CCCCC5)c4)nn4ncccc34)n2)cc1 [GSK350559]	2
CC(C)c1cc(-c2ccc3c(N)n[nH]c3c2)nc(N)n1 [GSK2250882]	9
Nc1cccc(-c2ccc3c(N)n[nH]c3c2)n1 [GSK2192730]	8
COc1nccc(-c2c(-c3ccc(F)cc3)ncn2CCCN2CCOCC2)n1 [SB-282852]	81
Cc1ccc(NC(=O)Nc2ccccc2)cc1-c1ccc(C(=O)Nc2ccncc2)cc1 [GSK1398471]	0
O=C(Nc1n[nH]c2nc(-c3cccs3)c(Br)cc12)C1CC1 [SB-735297]	4
O=C(Nc1n[nH]c2nc(-c3cccs3)c(Br)cc12)C1CCCC1 [SB-743341]	13
O=c1cc(N2CCOCC2)nc2n(Cc3ccccc3F)ccn12 [GSK2297428]	5
Cl.Cl.Cl.N#Cc1ccc(CCNc2nccc(-c3cccc(CN4CCNCC4)c3)n2)cc1 [GSK2137462]	0
CSc1ccc(-c2nc3n(c2-c2ccncc2)CCC3)cc1 [SKF-105561]	51
Cc1ccc(NC(=O)Nc2ccccc2F)cc1-c1ccc(C(=O)Nc2ccncc2)cc1 [GSK1398477]	36
CCc1ccc(-c2ccc3c(c2)-c2n[nH]cc2S(=O)(=O)N3C)cc1	0
COc1ccc(Nc2nccc(N3CCC(NC(=O)c4cc5ccccc5s4)C3)n2)cc1 (stereo not drawn) [GSK1379738]	20
